These results are taken from PubChem BioAssay (NCATS).

“And” between values parts separate entries of the source, which are not always exact repeats. Equal values may be shown once. Records with an inconclusive call do not appear. The source holds several records for some structures; these can differ, active in one and inactive in another. The source made the active and inactive calls. Calls follow the shape of the dose curve; as a rule, active = well fitted curve in the direction sought with a large enough effect; inconclusive = small, poorly fitted or top-dose-only effect, or another doubt; inactive = no such curve, though single readings can be large; an effect the other way counts as inactive or inconclusive.

Assay [1] in a line: MultiTox-Fluor Cytotoxicity Assay - LYMP1-002 - Live Cells (AID 955). The essentials:
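After 16 h compound exposure at 37 C, live LYMP1-002 lymphoblastoid cells (2500/well) were quantified by cleavage of cell-permeant GF-AFC substrate, read at 405/510 nm after 60 min. Concentration-response fitted with Hill equation for AC50.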

The nature of assay [2]: MultiTox-Fluor Cytotoxicity Assay - LYMP1-002 - Dead Cells (AID 960). Also: nearly all actives have a fitted effect of over 60% in size. Also: potency is read from the fitted curve at half-maximal effect. The essentials: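 Dead-cell fluorescence (Ex/Em 485/520) after 16 h compound exposure at 37 C of LYMP1-002 lymphoblastoid cells in complete medium; AC50 by Hill equation, with data scaled between DMSO and 15 uM tetraoctylammonium bromide.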
A short description of assay [3]: MultiTox-Fluor Cytotoxicity Assay - LYMP1-003 - Dead Cells (AID 961). Also: nearly all actives have a fitted effect of over 70% in size. The gist of the method:
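LYMP1-003 lymphoblastoid, 2500 cells/well, 5 hr settle then 16 hr cpd at 37 C; MultiTox-Fluor reagent 60 min RT; Ex/Em 485/520 dead-cell signal; norm. DMSO = 0%, 15 uM tetraoctylammonium bromide = 100%; Hill AC50.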

The nature of assay [4]: MultiTox-Fluor Cytotoxicity Assay - LYMP1-003 - Live Cells (AID 962).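 Also: cytotoxic hits lower the live-cell protease signal.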 The gist of the method:
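Live-cell protease activity (GF-AFC substrate, 405/510 nm, 60 min at room temperature) after 16 h, 37 C compound exposure of human lymphoblastoid LYMP1-003 cells; concentration-response fitted to the Hill equation for AC50.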

Assay [5] can be described thus: Cell Viability - LYMP1-003 - Assay at 24 hr (AID 963). The gist of the method: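 Concentration-response qHTS: ATP loss measured by CellTiter-Glo luminescence after 24 h compound exposure at 37 C. Cells were LYMP1-003 human lymphoblastoid, 2500 per well. AC50 derived via standard Hill equation modeling.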
Assay [6] is described as follows: Cell Viability - LYMP1-003 - Assay at 40 hr (AID 964). Also: series mostly up to about 92 µM; nearly all actives have a fitted effect of over 60% in size. The essentials:
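Viability is taken as cellular ATP, read by CellTiter-Glo luminescence after 40 h of compound exposure at 37 C. Cells: human lymphoblastoid line LYMP1-003 at 2500/well; AC50 values derived by Hill-equation fitting of concentration-response data.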

A short description of assay [7]: Cell Viability - LYMP2-003 (AID 965).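 Also: cells exposed to compounds for 24 h before reading; nearly all actives have a fitted effect of over 50% in size.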 The gist of the method:
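Seed 2500 lymphoblastoid cells/well; incubate 5 hr, 37 C; add compounds; incubate 24 hr, 37 C; add CellTiter-Glo, 30 min RT; read luminescence. AC50 from Hill fit.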

Assay [8] can be described thus: Cell Viability - LYMP2-004 (AID 966). Also: nearly all actives have a fitted effect of over 65% in size. The essentials: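 AC50 values come from Hill modelling of concentration-dependent loss of intracellular ATP, measured by CellTiter-Glo luminescence. Human LYMP2-004 lymphoblastoid cells (2500/well) were exposed to compound for 24 h at 37 C.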
Assay [9] can be described thus: Cell Viability - LYMP2-005 (AID 967). Also: series mostly up to about 92 µM. The gist of the method: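 Acute cytotoxicity is scored as a concentration-dependent drop in intracellular ATP in human lymphoblastoid LYMP2-005 cells after 24 h compound treatment. ATP is quantified by luciferase luminescence, and AC50 is derived by Hill-equation modelling.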
The nature of assay [10]: Cell Viability - LYMP2-009 (AID 968). Also: series mostly up to about 92 µM; nearly all actives have a fitted effect of over 55% in size.
A short description of assay [11]: Cell Viability - LYMP2-011 (AID 969). Also: nearly all actives have a fitted effect of over 60% in size. The gist of the method: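 Cytotoxicity qHTS with ATP content as read-out: lymphoblastoid cells (2500/well) exposed to compound for 24 h at 37 C, then luciferase luminescence measured. Concentration-response data fitted with the standard Hill equation to give AC50.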
Assay [12] is described as follows: Cell Viability - LYMP2-013 (AID 970). Also: series mostly up to about 92 µM; nearly all actives have a fitted effect of over 55% in size. The gist of the method: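 qHTS cytotoxicity: ATP-dependent luminescence (CellTiter-Glo, 30 min room temperature) read after 24 h compound exposure at 37 C of 2500 LYMP2-013 lymphoblastoid cells per well. Concentration-response fitted with Hill equation to give AC50.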
Assay [13] in a line: Cell Viability - LYMP2-015 (AID 971). Also: nearly all actives have a fitted effect of over 55% in size. The gist of the method:
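Cytotoxicity readout: decrease in intracellular ATP (CellTiter-Glo luminescence) in 2500 LYMP2-015 lymphoblastoid cells/well after 24 h compound exposure at 37 C. Concentration-response data fitted with the standard Hill equation to give AC50.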

Assay [14] can be described thus: Cell Viability - LYMP2-017 (AID 972). Also: series mostly up to about 92 µM; nearly all actives have a fitted effect of over 55% in size. The essentials: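 CellTiter-Glo luminescence (cellular ATP, 30 min RT) measured cytotoxicity after 24 hr compound treatment at 37 C. Cells were a human lymphoblastoid line, LYMP2-017, plated at 2500/well and incubated 5 hr first; concentration-response fitted with Hill equation for AC50.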
Assay [15] is described as follows: Cell Viability - LYMP2-019 (AID 973). Also: nearly all actives have a fitted effect of over 55% in size. The gist of the method:
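AC50 values come from Hill-equation fits of luminescent intracellular ATP (CellTiter-Glo, 30 min, room temperature) following 24 h compound exposure at 37 C. Cells: LYMP2-019 lymphoblastoid line, 2500 per well, in complete culture medium.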

A short description of assay [16]: Cell Viability - LYMP2-021 (AID 974). Also: nearly all actives have a fitted effect of over 55% in size. The gist of the method: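 AC50 values come from Hill-equation fits to CellTiter-Glo luminescence (ATP content), read after 24 hour compound exposure at 37 C of 2500 LYMP2-021 lymphoblastoid cells/well; tetraoctylammonium bromide as positive control.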
Assay [17] in a line: Cell Viability - LYMP2-023 (AID 975). The gist of the method:
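Intracellular ATP, read by CellTiter-Glo luminescence, reports viability after 24 hr compound exposure at 37 C. 2500 lymphoblastoid cells/well (LYMP2-023) seeded 5 hr beforehand; Hill fits give AC50; positive control tetraoctylammonium bromide.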

Assay [18] is described as follows: Cell Viability - LYMP2-025 (AID 976). Also: series mostly up to about 92 µM. The gist of the method:
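Cytotoxicity read as loss of intracellular ATP (luciferase luminescence) after 24 h compound treatment at 37 C. Uses LYMP2-025 lymphoblastoid cells in 1536-well format; Hill-equation modelling gives AC50; tetraoctylammonium bromide as positive control.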

Assay [19] can be described thus: Cell Viability - LYMP2-002 (AID 977). Also: series mostly up to about 92 µM. The gist of the method: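 Human lymphoblastoid cells, 2500/well, complete medium; 5 h 37 C settle; compound 24 h 37 C; CellTiter-Glo, 30 min RT; luminescence. Decrease in ATP = cytotoxicity; AC50 via Hill equation.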
The target of assay [20] is Alpha-galactosidase (Coffea arabica) (UniProt Q42656). Put plainly: Counterscreen for Glucocerebrosidase Inhibitors: qHTS Assay for Coffee Bean alpha-Galactosidase at pH 4.5 (AID 957). Also: series mostly up to about 77 µM. The essentials:
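Fluorogenic qHTS at pH 4.5 (citrate buffer with Tween-20): 2 nM enzyme, 80 uM 4-MU-alpha-galactoside substrate, compound titrated 0.7 nM to 77 uM, 20 min room temperature. Glycine/NaOH stop; 4-MU read Ex 365/Em 440; Hill-equation AC50 against no-enzyme and enzyme controls.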

Alpha-galactosidase (Coffea arabica), sequence (Q42656 whole entry, looked up): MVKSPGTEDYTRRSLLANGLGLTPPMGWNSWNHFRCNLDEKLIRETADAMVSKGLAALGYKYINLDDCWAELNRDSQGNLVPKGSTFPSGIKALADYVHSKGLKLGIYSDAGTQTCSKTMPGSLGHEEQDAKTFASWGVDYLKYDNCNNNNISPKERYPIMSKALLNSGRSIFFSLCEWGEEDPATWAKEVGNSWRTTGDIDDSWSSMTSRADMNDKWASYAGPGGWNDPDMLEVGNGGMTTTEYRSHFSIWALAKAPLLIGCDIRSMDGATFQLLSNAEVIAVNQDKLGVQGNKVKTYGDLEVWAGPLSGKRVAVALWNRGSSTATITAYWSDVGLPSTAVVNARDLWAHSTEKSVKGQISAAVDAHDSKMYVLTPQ

For `CC(C)NC(C)C`, the result in assay [1], in [3], in assay [4], in assay [5], in [6] and in [7] was inactive. In addition, the compound was called inactive in assay [8], in [9], in [10], in assay [11], in assay [12] and in [13]. The outcome in assay [14], in [15], in assay [16], in [17], in assay [18] and in assay [19] was inactive. In addition, the Potency result in assay [2] was “inactive”.
In the case of `C[C@]12CCC(=O)C=C1CC[C@@H]1[C@@H]2CC[C@@]2(C)[C@H]1CC[C@]2(C)O`, the compound was classed as inactive in assay [1], in [3], in assay [4], in assay [5], in [6] and in assay [7]. Also, the call in assay [8], in [9], in assay [10], in [11], in assay [12] and in [13] was inactive. The outcome in assay [14], in assay [15], in assay [16], in assay [17], in assay [18] and in assay [19] was inactive.
As for `CCN(CC)CCNC(=O)c1cc(S(C)(=O)=O)ccc1OC`, the outcome in [20] was inactive.
Regarding `CN1[C@@H]2CC[C@H]1CC(OC(c1ccccc1)c1ccccc1)C2` (some centres undefined), the compound was called inactive in assay [20].
As to `C[N+](C)(C)CCCCCC[N+](C)(C)C`, the call in assay [20] was inactive.
Turning to `O=P1(N(CCCl)CCCl)NCCCO1` (centres undefined), the result in [1], in [20], in assay [3], in assay [4], in assay [5] and in assay [6] was inactive. Further, the compound was called inactive in assay [7], in [8], in assay [9], in assay [10], in [11] and in assay [12]. Further, the compound was called inactive in [13], in [14], in [15], in assay [16], in assay [17] and in assay [18]. Further, the compound was called inactive in assay [19]. The Potency result in assay [2] is “inactive”.
Take `Clc1cccc(Cl)c1NC1=NCCN1`: the compound was classed as inactive in [20].
Take `NC1CCN(c2cccc(Cl)n2)CC1`: the outcome in assay [20] was inactive.
On to `Nc1ccccc1C(=O)O`, for which the call in [1], in [3], in assay [4], in assay [5], in assay [6] and in [7] was inactive. Moreover, the call in assay [8], in [10], in assay [11], in assay [12], in [13] and in assay [14] was inactive. The compound was called inactive in assay [15], in assay [16], in [17], in assay [18] and in assay [19]. Further, the Potency entry in assay [2] was “inactive”.
For `CC(C)c1cccc(C(C)C)c1O`, the outcome in assay [1], in assay [20], in [3], in assay [4], in assay [5] and in [6] was inactive. Also, the call in assay [7], in assay [8], in assay [9], in [10], in assay [11] and in [12] was inactive. The compound was called inactive in assay [13], in [14], in assay [15], in assay [16], in assay [17] and in assay [19]. In addition, the Potency entry in [2] was “inactive”.
Regarding `C[C@]12CCC(=O)C=C1CC[C@@H]1[C@@H]2CC[C@]2(C)C(=O)CC[C@@H]12`, the call in [1], in assay [20], in assay [3], in assay [4], in assay [5] and in [6] was inactive. Also, the result in assay [7], in assay [8], in assay [9], in assay [10], in assay [11] and in assay [12] was inactive. In addition, the call in assay [13], in [14], in [15], in assay [16], in assay [17] and in [18] was inactive. Also, the compound was called inactive in assay [19]. For the same compound, the Potency result in [2] is “inactive and 15.8 µM (active)”.
